Targets with a hit are over-represented here; the source holds about 7,900 in all. About 0.6% of all pairs of compound and target were hits.
Legend:
Assay in all cases: log2 fold change, soluble protein after heating vs DMSO (PISA); higher = thermal stabilisation; K562 cells, 10 uM, 30 min; active = over 0.2 and 3.5 SD of the protein, either way, in both replicates (recomputed)
[1] = compound: CC[C@@H]1C(=O)N(C)c2cnc(Nc3ccc(C(=O)NC4CCN(C)CC4)cc3OC)nc2N1C1CCCC1
Summary of the method: (§1)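 Soluble protein was quantified by TMTpro 16plex LC-MS/MS after channel sums were equalised. It was obtained as the supernatant after 21,000xg for 90 min from pooled aliquots of K562 cells (2×10^6 cells/mL, 10 μM compound, 30 min) heated for 3 min across 48°C-58°C and extracted in PBS with 0.5% NP-40 at 4°C. Thermal stability values are relative to control samples and come from duplicates. They are given as log2 fold changes.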

volasertib = compound: CC[C@@H]1C(=O)N(C)c2cnc(Nc3ccc(C(=O)N[C@H]4CC[C@H](N5CCN(CC6CC6)CC5)CC4)cc3OC)nc2N1C(C)C [volasertib]
Summary of the method: as §1

[2] = compound: CC[C@H](C)N1C=C(C2=C(C=C(C=C21)C3=CN=C(C=C3)N4CCNCC4)C(=O)NCC5=C(C=C(NC5=O)C)C)C
Summary of the method: as §1

epoxomicin = compound: CC[C@H](C)[C@@H](C(=O)N[C@@H]([C@@H](C)O)C(=O)N[C@@H](CC(C)C)C(=O)[C@]1(CO1)C)NC(=O)[C@H]([C@@H](C)CC)N(C)C(=O)C [epoxomicin]
Summary of the method: as §1

[3] = compound: CCn1c(C(=O)N(C2CC2)C2CC2)cc2c3c(ncn3C)c(Nc3cc(C)n(C)n3)nc21
Summary of the method: as §1

[4] = compound: CCn1cc(-c2ccnc3[nH]c(-c4cccc(CN(C)C)c4)cc23)c(-c2ccc(NC(=O)N(C)C)cc2)n1
Summary of the method: as §1

[5] = compound: CN(C)CC(=O)Nc1ccc2[nH]c(=O)c3ccccc3c2c1
Summary of the method: as §1

rosiglitazone = compound: CN(CCOC1=CC=C(C=C1)C[C@H]2C(=O)NC(=O)S2)C3=CC=CC=N3 (racemic) [rosiglitazone]
Summary of the method: as §1

[6] = compound: CN1C2=C(C3=C1C(=O)N(N=C3)CC4=CC(=CC=C4)N)SC(=C2)S(=O)C
Summary of the method: as §1

[7] = compound: CN1CCC(CNc2ccc3ncc(-c4cccc(OC(F)(F)F)c4)n3n2)CC1
Summary of the method: as §1

saracatinib = compound: CN1CCN(CCOc2cc(OC3CCOCC3)c3c(Nc4c(Cl)ccc5c4OCO5)ncnc3c2)CC1 [saracatinib]
Summary of the method: as §1

sotrastaurin = compound: CN1CCN(c2nc(C3=C(c4c[nH]c5ccccc45)C(=O)NC3=O)c3ccccc3n2)CC1 [sotrastaurin]
Summary of the method: as §1

alvocidib = compound: CN1CC[C@H](c2c(O)cc(O)c3c(=O)cc(-c4ccccc4Cl)oc23)[C@H](O)C1 [alvocidib]
Summary of the method: as §1

Tubastatin A = compound: CN1CCc2c(c3ccccc3n2Cc2ccc(C(=O)NO)cc2)C1 [Tubastatin A]
Summary of the method: as §1

[8] = compound: CNC(=O)C1=CC=CC=C1NC2=NC(=NC=C2Cl)NC3=C(C=C(C=C3)N4CCOCC4)OC
Summary of the method: as §1

defactinib = compound: CNC(=O)c1ccc(Nc2ncc(C(F)(F)F)c(NCc3nccnc3N(C)S(C)(=O)=O)n2)cc1 [defactinib]
Summary of the method: as §1

rucaparib = compound: CNCc1ccc(-c2[nH]c3cc(F)cc4c3c2CCNC4=O)cc1 [rucaparib]
Summary of the method: as §1

[9] = compound: CNc1nc(-c2ccc3c(N)n[nH]c3c2)cc(N2C[C@@H](C(=O)NC3CCCCC3)CC[C@H]2C)n1
Summary of the method: as §1

encorafenib = compound: COC(=O)N[C@@H](C)CNc1nccc(-c2cn(C(C)C)nc2-c2cc(Cl)cc(NS(C)(=O)=O)c2F)n1 [encorafenib]
Summary of the method: as §1

[10] = compound: COC(=O)[C@H](CCSC)NC(=O)C1=C(C=C(C=C1)NC[C@H](CS)N)C2=CC=CC=C2
Summary of the method: as §1

Measured: log2 fold change

TFR2 (UniProt Q9UP52)
inactive: [2] -0.045 | epoxomicin 0.01 | [3] 0.037 | [4] 0.038 | [5] -0.035 | rosiglitazone -0.007 | [6] -0.003 | [7] -0.22 | saracatinib 0.007 | sotrastaurin -0.031 | alvocidib 0.029 | Tubastatin A -0.053 | [8] 0.006 | defactinib 0.029 | rucaparib 0.029 | [9] -0.129 | encorafenib -0.015 | [10] 0.009
active: [1] -0.483 | volasertib -0.382

SMIM20 isoform 2 (UniProt Q8N5G0)
Chain of UniProt Q8N5G0 (Q8N5G0 whole entry, looked up): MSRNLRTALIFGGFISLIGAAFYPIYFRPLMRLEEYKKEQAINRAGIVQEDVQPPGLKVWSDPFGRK
active: epoxomicin 0.483
inactive: [1] 0.069 | volasertib 0.048 | [2] -0.033 | [3] 0.038 | [4] -0.065 | [5] 0.007 | rosiglitazone 0.036 | [6] 0.051 | [7] 0.002 | saracatinib 0 | sotrastaurin 0.056 | alvocidib -0.024 | Tubastatin A -0.013 | [8] 0.018 | defactinib -0.138 | rucaparib -0.088 | [9] -0.094 | encorafenib -0.055 | [10] -0.143

SPR (UniProt P35270)
Chain of UniProt P35270 (P35270 whole entry, looked up): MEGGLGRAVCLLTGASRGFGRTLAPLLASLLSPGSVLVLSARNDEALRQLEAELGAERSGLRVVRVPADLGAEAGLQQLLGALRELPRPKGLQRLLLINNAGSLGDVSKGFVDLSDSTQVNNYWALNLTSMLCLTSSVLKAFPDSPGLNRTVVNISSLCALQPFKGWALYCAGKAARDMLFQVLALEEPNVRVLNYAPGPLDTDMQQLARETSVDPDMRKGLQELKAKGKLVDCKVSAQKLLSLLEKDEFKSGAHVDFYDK
active: [3] 0.412
inactive: [1] 0.02 | volasertib 0.165 | [2] 0.013 | epoxomicin -0.054 | [4] 0.073 | [5] 0.153 | rosiglitazone 0.008 | [6] -0.184 | [7] 0.012 | saracatinib 0.318 | sotrastaurin 0.052 | alvocidib 0.064 | Tubastatin A -0.014 | [8] -0.053 | defactinib 0.237 | rucaparib 0.043 | [9] 0.026 | encorafenib -0.065 | [10] -0.021

STK25 (UniProt O00506)
Chain of UniProt O00506 (O00506 whole entry, looked up): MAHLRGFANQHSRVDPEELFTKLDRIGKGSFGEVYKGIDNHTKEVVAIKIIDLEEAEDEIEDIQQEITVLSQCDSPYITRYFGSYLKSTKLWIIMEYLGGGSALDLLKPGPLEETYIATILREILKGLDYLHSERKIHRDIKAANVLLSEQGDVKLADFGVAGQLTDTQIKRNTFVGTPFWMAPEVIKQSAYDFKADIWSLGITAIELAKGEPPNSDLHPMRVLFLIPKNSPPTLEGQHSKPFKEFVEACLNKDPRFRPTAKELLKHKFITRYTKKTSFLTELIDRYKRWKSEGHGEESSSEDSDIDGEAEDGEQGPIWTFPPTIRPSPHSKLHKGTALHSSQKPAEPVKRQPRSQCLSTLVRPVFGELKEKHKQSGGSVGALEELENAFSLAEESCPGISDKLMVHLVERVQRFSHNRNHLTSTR
inactive: [1] -0.031 | volasertib -0.107 | [2] 0.024 | epoxomicin 0.033 | [3] -0.041 | [4] -0.008 | [5] -0.024 | rosiglitazone 0.077 | [6] 0.017 | [7] -0.216 | saracatinib -0.045 | sotrastaurin 0.088 | alvocidib 0.028 | Tubastatin A -0.007 | [8] -0.078 | defactinib -0.041 | rucaparib 0.011 | [9] -0.012 | encorafenib 0.039 | [10] 0.051

THADA (UniProt Q6YHU6)
Chain of UniProt Q6YHU6 (Q6YHU6 whole entry, looked up): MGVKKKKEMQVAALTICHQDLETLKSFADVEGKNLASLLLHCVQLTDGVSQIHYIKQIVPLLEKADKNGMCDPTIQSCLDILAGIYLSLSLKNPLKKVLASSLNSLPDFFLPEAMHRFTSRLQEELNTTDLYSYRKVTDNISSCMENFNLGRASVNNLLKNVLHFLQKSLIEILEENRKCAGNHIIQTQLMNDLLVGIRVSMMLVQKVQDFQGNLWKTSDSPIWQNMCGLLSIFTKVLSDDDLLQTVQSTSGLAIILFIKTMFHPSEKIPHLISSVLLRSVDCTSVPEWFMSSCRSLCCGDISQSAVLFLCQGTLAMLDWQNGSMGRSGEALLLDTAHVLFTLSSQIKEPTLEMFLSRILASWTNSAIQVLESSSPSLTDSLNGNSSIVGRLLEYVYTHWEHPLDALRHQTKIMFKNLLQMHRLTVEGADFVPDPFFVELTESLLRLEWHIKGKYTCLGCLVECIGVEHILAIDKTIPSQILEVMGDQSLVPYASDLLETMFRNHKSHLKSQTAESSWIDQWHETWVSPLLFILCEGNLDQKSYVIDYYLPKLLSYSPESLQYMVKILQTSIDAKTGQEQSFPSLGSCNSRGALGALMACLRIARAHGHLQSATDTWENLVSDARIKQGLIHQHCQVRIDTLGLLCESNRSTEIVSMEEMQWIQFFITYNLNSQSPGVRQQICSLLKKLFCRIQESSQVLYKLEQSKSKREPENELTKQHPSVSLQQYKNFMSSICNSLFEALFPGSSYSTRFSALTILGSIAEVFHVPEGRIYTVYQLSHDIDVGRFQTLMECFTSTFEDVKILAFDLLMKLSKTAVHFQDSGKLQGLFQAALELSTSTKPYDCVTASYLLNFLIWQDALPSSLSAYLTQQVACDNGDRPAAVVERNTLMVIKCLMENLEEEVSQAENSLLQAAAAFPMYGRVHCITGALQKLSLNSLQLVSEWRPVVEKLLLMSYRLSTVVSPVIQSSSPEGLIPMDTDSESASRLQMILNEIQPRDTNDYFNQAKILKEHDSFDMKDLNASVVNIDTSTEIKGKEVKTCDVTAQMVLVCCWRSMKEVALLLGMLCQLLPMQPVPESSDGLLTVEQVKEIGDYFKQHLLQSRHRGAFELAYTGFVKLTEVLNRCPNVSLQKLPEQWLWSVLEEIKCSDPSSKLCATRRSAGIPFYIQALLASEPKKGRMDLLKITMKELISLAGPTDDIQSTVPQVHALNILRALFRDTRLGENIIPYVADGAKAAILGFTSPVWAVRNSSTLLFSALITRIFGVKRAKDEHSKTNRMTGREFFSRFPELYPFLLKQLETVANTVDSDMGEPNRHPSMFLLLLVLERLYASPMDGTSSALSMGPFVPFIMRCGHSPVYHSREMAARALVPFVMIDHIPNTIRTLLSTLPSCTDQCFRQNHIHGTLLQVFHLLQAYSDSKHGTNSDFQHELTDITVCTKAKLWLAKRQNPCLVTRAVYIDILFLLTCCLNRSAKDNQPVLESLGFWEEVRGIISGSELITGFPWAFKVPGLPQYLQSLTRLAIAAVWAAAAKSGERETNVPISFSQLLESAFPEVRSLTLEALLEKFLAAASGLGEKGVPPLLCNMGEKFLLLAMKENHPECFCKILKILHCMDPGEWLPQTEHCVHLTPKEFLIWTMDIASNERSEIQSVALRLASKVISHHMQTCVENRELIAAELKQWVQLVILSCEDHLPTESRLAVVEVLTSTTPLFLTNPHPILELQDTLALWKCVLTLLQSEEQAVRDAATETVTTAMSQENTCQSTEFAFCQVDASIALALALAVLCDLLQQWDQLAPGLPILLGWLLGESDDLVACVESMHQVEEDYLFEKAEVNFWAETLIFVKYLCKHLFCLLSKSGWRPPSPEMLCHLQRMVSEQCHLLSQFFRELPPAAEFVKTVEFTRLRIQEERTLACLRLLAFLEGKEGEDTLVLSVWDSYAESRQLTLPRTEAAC
inactive: [1] -0.003 | volasertib -0.017 | [2] 0.011 | epoxomicin -0.007 | [3] 0 | [4] 0.057 | [5] 0.051 | rosiglitazone 0.076 | [6] -0.019 | [7] -0.146 | saracatinib 0 | sotrastaurin -0.104 | alvocidib -0.095 | Tubastatin A 0.073 | [8] -0.036 | defactinib -0.079 | rucaparib -0.017 | [9] 0.047 | encorafenib 0.09 | [10] -0.014

SRSF11 (UniProt Q05519)
Chain of UniProt Q05519 (Q05519 whole entry, looked up): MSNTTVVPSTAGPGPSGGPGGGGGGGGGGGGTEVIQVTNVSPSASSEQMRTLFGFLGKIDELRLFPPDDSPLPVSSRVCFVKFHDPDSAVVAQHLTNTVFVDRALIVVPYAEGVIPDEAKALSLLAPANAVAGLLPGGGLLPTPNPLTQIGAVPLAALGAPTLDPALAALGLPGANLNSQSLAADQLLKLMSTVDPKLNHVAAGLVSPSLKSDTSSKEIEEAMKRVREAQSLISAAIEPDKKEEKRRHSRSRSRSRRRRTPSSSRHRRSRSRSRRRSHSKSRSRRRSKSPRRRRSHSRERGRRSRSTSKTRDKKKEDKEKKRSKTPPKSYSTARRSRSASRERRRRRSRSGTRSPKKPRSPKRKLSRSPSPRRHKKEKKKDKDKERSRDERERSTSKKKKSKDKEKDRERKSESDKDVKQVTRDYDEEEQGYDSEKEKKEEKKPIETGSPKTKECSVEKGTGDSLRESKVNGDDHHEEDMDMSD
active: volasertib -0.311
inactive: [1] -0.088 | [2] 0.074 | epoxomicin 0.047 | [3] -0.022 | [4] -0.072 | [5] 0.02 | rosiglitazone 0.006 | [6] -0.018 | [7] 0.128 | saracatinib 0.062 | sotrastaurin -0.059 | alvocidib -0.209 | Tubastatin A 0.015 | [8] -0.243 | defactinib -0.174 | rucaparib 0.005 | [9] -0.089 | encorafenib -0.016 | [10] -0.045

SLC25A42 (UniProt Q86VD7)
Chain of UniProt Q86VD7 (Q86VD7 whole entry, looked up): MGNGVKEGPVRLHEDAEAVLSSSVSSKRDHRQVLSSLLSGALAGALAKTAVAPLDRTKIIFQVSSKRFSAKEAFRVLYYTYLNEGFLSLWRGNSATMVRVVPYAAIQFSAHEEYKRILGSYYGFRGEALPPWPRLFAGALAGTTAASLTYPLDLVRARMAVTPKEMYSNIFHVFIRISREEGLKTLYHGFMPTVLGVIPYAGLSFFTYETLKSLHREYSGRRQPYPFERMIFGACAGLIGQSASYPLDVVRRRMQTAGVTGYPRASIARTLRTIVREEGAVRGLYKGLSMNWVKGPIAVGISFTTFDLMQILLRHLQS
inactive: [1] -0.025 | volasertib 0.039 | [2] -0.028 | epoxomicin 0 | [3] 0.019 | [4] 0.002 | [5] -0.021 | rosiglitazone 0.025 | [6] 0.022 | [7] 0.022 | saracatinib 0.105 | sotrastaurin 0.023 | alvocidib 0 | Tubastatin A -0.032 | [8] 0.005 | defactinib 0.101 | rucaparib 0.021 | [9] 0.035 | encorafenib -0.067 | [10] 0.083

SURF1 (UniProt Q15526)
Chain of UniProt Q15526 (Q15526 whole entry, looked up): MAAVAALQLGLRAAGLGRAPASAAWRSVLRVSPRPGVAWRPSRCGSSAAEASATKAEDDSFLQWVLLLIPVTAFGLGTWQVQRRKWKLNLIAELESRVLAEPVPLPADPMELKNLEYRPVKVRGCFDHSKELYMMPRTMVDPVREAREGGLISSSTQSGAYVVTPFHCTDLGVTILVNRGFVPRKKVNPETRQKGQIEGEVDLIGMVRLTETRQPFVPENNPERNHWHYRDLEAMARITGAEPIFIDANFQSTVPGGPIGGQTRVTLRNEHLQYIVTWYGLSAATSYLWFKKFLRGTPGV
active: volasertib -0.274 | [7] -0.311
inactive: [1] -0.085 | [2] -0.055 | epoxomicin 0.012 | [3] -0.013 | [4] -0.059 | [5] 0.013 | rosiglitazone 0.035 | [6] -0.016 | saracatinib 0.034 | sotrastaurin -0.084 | alvocidib -0.078 | Tubastatin A -0.03 | [8] 0.026 | defactinib -0.012 | rucaparib -0.083 | [9] -0.092 | encorafenib 0.017 | [10] -0.105

TGFBR1 isoform 2 (UniProt P36897)
Chain of UniProt P36897 (P36897 whole entry, looked up): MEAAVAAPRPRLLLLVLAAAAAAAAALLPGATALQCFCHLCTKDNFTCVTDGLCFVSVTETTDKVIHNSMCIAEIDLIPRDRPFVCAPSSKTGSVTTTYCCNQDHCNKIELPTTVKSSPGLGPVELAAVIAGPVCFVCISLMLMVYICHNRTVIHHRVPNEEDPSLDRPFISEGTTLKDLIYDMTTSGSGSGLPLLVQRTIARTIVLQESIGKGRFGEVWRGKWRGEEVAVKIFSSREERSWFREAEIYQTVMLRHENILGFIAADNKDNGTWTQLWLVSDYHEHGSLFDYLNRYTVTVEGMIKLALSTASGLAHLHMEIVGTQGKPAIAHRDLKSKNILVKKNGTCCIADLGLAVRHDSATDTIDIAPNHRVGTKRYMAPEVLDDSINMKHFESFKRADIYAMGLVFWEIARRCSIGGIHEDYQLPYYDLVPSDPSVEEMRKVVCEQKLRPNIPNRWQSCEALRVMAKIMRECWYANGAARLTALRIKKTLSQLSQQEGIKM
active: saracatinib 0.371
inactive: [1] -0.041 | volasertib -0.179 | [2] -0.022 | epoxomicin 0.033 | [3] -0.049 | [4] -0.023 | [5] -0.028 | rosiglitazone 0.122 | [6] 0.021 | [7] 0.076 | sotrastaurin 0.026 | alvocidib -0.009 | Tubastatin A 0.023 | [8] -0.045 | defactinib 0.039 | rucaparib 0.096 | [9] 0.041 | encorafenib 0.041 | [10] -0.055

SLC25A36 (UniProt Q96CQ1)
inactive: [1] -0.133 | volasertib 0.059 | [2] 0.045 | epoxomicin 0.026 | [3] -0.002 | [4] -0.135 | [5] -0.217 | rosiglitazone -0.073 | [6] 0.02 | [7] 0.046 | saracatinib 0.233 | sotrastaurin -0.057 | alvocidib -0.018 | Tubastatin A -0.027 | [8] 0.013 | defactinib 0.011 | rucaparib 0.066 | [9] 0.016 | encorafenib -0.055 | [10] 0.162

TATDN2 (UniProt Q93075)
inactive: [1] 0.071 | volasertib -0.008 | [2] 0.104 | epoxomicin -0.096 | [3] 0.044 | [4] -0.071 | [5] -0.098 | rosiglitazone 0.082 | [6] 0.046 | [7] -0.076 | saracatinib -0.017 | sotrastaurin 0.111 | alvocidib -0.136 | Tubastatin A -0.094 | [8] -0.002 | defactinib 0 | rucaparib -0.175 | [9] 0 | encorafenib 0.099 | [10] -0.031

THRAP3 (UniProt Q9Y2W1)
inactive: [1] 0.03 | volasertib 0.098 | [2] -0.137 | epoxomicin -0.093 | [3] -0.013 | [4] 0.101 | [5] -0.026 | rosiglitazone -0.007 | [6] 0.025 | [7] -0.058 | saracatinib 0.035 | sotrastaurin 0.008 | alvocidib 0.094 | Tubastatin A 0.048 | [8] -0.266 | defactinib -0.29 | rucaparib -0.002 | [9] -0.047 | encorafenib -0.015 | [10] 0.019

SOAT1 (UniProt P35610)
Chain of UniProt P35610 (P35610 whole entry, looked up): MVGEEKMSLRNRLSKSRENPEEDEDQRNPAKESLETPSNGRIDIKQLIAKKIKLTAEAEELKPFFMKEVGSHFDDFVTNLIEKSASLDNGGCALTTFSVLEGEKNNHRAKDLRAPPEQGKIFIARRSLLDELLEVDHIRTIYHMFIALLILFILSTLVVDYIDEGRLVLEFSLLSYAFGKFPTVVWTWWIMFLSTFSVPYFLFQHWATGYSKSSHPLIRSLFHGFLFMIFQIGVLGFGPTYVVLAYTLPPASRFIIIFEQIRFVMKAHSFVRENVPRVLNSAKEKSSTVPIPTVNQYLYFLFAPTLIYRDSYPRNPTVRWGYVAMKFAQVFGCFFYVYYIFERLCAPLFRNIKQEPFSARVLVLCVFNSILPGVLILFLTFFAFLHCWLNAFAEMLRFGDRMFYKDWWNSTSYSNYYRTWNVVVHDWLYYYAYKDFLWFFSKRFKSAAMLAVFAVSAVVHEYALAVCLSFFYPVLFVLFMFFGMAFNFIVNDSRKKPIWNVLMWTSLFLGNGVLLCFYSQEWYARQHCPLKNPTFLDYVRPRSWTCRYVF
inactive: [1] -0.017 | volasertib 0.053 | [2] -0.094 | epoxomicin 0.029 | [3] 0.009 | [4] 0.013 | [5] -0.04 | rosiglitazone -0.016 | [6] -0.051 | [7] -0.09 | saracatinib 0.026 | sotrastaurin -0.06 | alvocidib -0.02 | Tubastatin A -0.057 | [8] 0.186 | defactinib -0.053 | rucaparib -0.064 | [9] 0.014 | encorafenib 0.122 | [10] 0.111

STK39 (UniProt Q9UEW8)
inactive: [1] -0.062 | volasertib -0.139 | [2] 0.023 | epoxomicin 0.054 | [3] -0.055 | [4] -0.036 | [5] -0.011 | rosiglitazone 0.049 | [6] 0.005 | saracatinib -0.014 | sotrastaurin -0.017 | alvocidib 0.013 | Tubastatin A 0.009 | [8] -0.045 | defactinib -0.015 | rucaparib 0.014 | [9] -0.008 | encorafenib 0.039 | [10] 0.056
active: [7] -0.25

STAT3 (UniProt P40763)
inactive: [2] 0.056 | epoxomicin 0.002 | [3] -0.052 | [4] -0.059 | [5] 0.052 | rosiglitazone 0.063 | [6] -0.047 | saracatinib 0.025 | sotrastaurin -0.144 | alvocidib -0.112 | Tubastatin A 0.05 | [8] 0.029 | defactinib -0.124 | rucaparib -0.062 | [9] -0.017 | encorafenib 0.077 | [10] -0.012
active: [1] -0.336 | volasertib -0.767 | [7] -0.275

TCOF1 isoform 4 (UniProt Q13428)
inactive: [1] -0.018 | volasertib 0.034 | [2] -0.016 | epoxomicin -0.02 | [3] 0.013 | [4] 0.063 | [5] -0.052 | rosiglitazone -0.011 | [6] 0.019 | [7] -0.06 | saracatinib 0.016 | sotrastaurin -0.064 | alvocidib 0.012 | Tubastatin A 0.013 | [8] -0.006 | defactinib -0.033 | rucaparib 0.02 | [9] -0.038 | encorafenib 0.002 | [10] 0.026
